Compound activity: PubChem, National Center for Advancing Translational Sciences (NCATS)
RXFP1 agonist: activates the human relaxin receptor RXFP1; Q9HBX9; AID 2676; HEK293T-RXFP1 cAMP TR-FRET, 30 min; response scale: percent of porcine relaxin response, buffer zero; hit rate 0.3% among 370,000; Potency, µM (highest dose often 57.5 µM), without a hit: at the top dose activation, most hits filed as activators; further: potency means the concentration at half of the fitted maximal effect; on the % scale 0 is the no-effect control and ±100 the full control effect; nearly all actives have a fitted effect of over 60% in size
Target sequence (Q9HBX9 whole entry, looked up): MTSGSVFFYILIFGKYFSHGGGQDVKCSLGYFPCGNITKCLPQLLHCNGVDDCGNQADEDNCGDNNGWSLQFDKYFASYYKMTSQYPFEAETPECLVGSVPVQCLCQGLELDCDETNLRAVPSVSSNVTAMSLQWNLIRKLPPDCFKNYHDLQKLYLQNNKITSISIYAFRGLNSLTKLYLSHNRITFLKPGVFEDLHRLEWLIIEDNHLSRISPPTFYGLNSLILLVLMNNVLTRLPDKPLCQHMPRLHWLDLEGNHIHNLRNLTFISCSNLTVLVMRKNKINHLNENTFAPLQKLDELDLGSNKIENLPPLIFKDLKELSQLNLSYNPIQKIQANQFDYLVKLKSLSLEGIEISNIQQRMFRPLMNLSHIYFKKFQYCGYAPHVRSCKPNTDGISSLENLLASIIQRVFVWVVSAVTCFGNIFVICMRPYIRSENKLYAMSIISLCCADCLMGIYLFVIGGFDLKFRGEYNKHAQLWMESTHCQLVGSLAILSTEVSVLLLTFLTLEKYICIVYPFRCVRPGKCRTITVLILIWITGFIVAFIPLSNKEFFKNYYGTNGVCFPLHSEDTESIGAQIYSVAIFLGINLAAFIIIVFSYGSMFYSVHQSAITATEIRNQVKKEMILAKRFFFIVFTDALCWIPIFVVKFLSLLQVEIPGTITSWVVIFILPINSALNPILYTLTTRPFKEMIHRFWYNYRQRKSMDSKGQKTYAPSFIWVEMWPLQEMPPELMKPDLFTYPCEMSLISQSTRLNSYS
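Agonist response is measured as cAMP accumulation in an RXFP1-transfected HEK293T line under PDE4 inhibition. Values are scaled between buffer-only and 29 nM porcine relaxin, and EC50s come from standard Hill equation fits.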
gsp antag: gsp mutant antagonism; Potency, µM (top dose mostly 76.9 µM), for the others: at the highest dose activity change, negative = inhibition, hits mostly inhibitors; gsp-mutant cells, cAMP HTRF, 30 min; hit rate 0.4% among 340,000; AID 624288; calls by dose curve; cell line not stated here;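 further: intracellular cAMP measured with PDE inhibitor Ro 20-1724 present during compound exposure; potency means the concentration at half of the fitted maximal effect; on the % scale 0 is the no-effect control and ±100 the full control effect; nearly all actives have a fitted effect of over 65% in size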
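Cells in G418 medium, seeded 16-24 h, 37C; buffer exchange to DPBS + 1 mM CaCl2, 0.5 mM MgCl2, 0.05% BSA; cpds in DMSO + […] (300 uM stock), 30 min 37C; HTRF cAMP detection.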
gsp agonist: gsp mutant agonism | gsp mutant cells, cAMP HTRF, 30 min | Potency, µM (highest dose often 76.9 µM), without a hit: at the top dose activation (cAMP increase), hits mostly activators | hit rate 0.13% among 340,000 | AID 624287; active means well fitted activation curve with a large enough effect; inconclusive means small, poorly fitted or top-dose-only effect, or another doubt; inactive means no such curve, though single readings can be large or run the other way; cell line not stated here;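 further: phosphodiesterase inhibitor Ro 20-1724 added with compounds to block cAMP breakdown; potency means the concentration at half of the fitted maximal effect; nearly all actives have a fitted effect of over 60% in size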
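Cells stably selected in G418 were plated at 2000/well, grown 16-24 hr, then given compounds in DMSO with the PDE inhibitor […] (300 uM solution added) for 30 min at 37C; cAMP was read by HTRF.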
PTHR1 agonist: agonists of human PTHR1 parathyroid hormone receptor. Q03431. HEK293 GP2 PTHR1 cells, GloSensor cAMP luminescence, 1 h. Potency, µM (series often up to 115 µM), without a hit: at the highest dose activation, usual class: activators. hit rate 0.075% among 410,000; further: potency means the concentration at half of the fitted maximal effect; nearly all actives have a fitted effect of over 55% in size
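HEK-293-derived GP2 cells expressing PTHR1 and a GloSensor cAMP reporter, 3,000/well, plated overnight, given luciferin plus IBMX (each 0.5 mM as added) for 1 h at 37 °C, then compound for 1 h at 37 °C. Luminescence was read after 15 min at room temperature.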
RXFP1 antagonist: RXFP1 (human) relaxin receptor antagonism. Q9HBX9. HEK293-RXFP1, relaxin-stimulated cAMP HTRF, 30 min; hits give low values. activity change, negative = inhibition, % at 57.5 µM. hit rate 0.59% among 350,000. AID 1259400;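 active means activity change of -60% or lower, but not beyond a set lower limit; inconclusive means change between -60% and -40%, or beyond the set limit; inactive means change above -40%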; further: on the % scale 0 is the no-effect control and ±100 the full control effect
An asterisk follows results filed as active; [ ] = another dose, or the depositor's remark. Rows were chosen to be rich in hits. Some 1% of all compounds tested hit in one or more screens of this group. Unless noted, the call rests on the fitted dose curve; in most records, active means well fitted curve in the direction sought with a large enough effect; inconclusive means small, poorly fitted or top-dose-only effect, or another doubt; inactive means no such curve, though single readings can be large; an effect the other way counts as inactive or inconclusive.

How did Cc1ccc(-c2cc(C(F)(F)F)n3nc(C(=O)Nc4ccc(Cl)c(C(F)(F)F)c4)cc3n2)cc1 do in these assays?
RXFP1 agonist: 4%; PTHR1 agonist: inactive; RXFP1 antagonist: -6

Results for O=C(O)c1ccc(/C=N\Nc2ccc(S(=O)(=O)N3CCOCC3)cc2[N+](=O)[O-])cc1 ?
RXFP1 agonist: 2%; gsp antag: 1%; gsp agonist: inconclusive; PTHR1 agonist: inactive; RXFP1 antagonist: -7

What do the screens show for `CCc1nc(N2CCN(C(=O)CCCl)CC2)c2c3c(sc2n1)CCCC3`?
gsp agonist: 1%; PTHR1 agonist: inactive; RXFP1 antagonist: 6

How did COCCCNC(=S)N1CCN(c2nc(-c3ccccc3)cs2)CC1 do in these assays?
RXFP1 agonist: 0%; gsp antag: 32µM*; gsp agonist: inconclusive; PTHR1 agonist: -33%; RXFP1 antagonist: 0

What do the screens show for `Cc1ccc(Nc2nc(N/N=C/c3c[nH]c4ccccc34)nc(N3CCOCC3)n2)cc1`?
RXFP1 agonist: 1%; gsp antag: 40µM*; gsp agonist: 1%[15.4 µM]; PTHR1 agonist: -24%; RXFP1 antagonist: -35

What do the screens show for `Cc1cc(Cl)ccc1OC(C)C(=O)Nc1ccc(C(=O)Nc2ccccc2C(=O)O)cc1` (centres undefined)?
RXFP1 agonist: -3%; gsp antag: 32µM*; gsp agonist: 5%; PTHR1 agonist: -25%; RXFP1 antagonist: -37

What do the screens show for `O=C(NC1CCN(Cc2ccccc2)CC1)c1cc(S(=O)(=O)N2CCOCC2)ccc1Cl`?
gsp antag: 50µM*; gsp agonist: 21%; PTHR1 agonist: -9%; RXFP1 antagonist: -2

Results for COc1ccccc1N1CCN(C(=O)CCCCCn2c(=S)[nH]c3cc4c(cc3c2=O)OCO4)CC1 ?
gsp agonist: 12%; PTHR1 agonist: -43%; RXFP1 antagonist: -78*

Results for Cc1cc(C(=O)OCC(=O)c2ccc(Br)s2)no1 ?
RXFP1 agonist: inconclusive; gsp antag: 26%; gsp agonist: 35µM*; PTHR1 agonist: inactive; RXFP1 antagonist: 4

Results for O=C(Nc1ncccn1)c1ccc([N+](=O)[O-])o1 ?
RXFP1 agonist: 18µM*; gsp agonist: 22%[15.4 µM]; PTHR1 agonist: inactive; RXFP1 antagonist: 12

What do the screens show for `CCn1c(=O)c2sccc2n2c(CCCC(=O)N3CCN(c4ccc(F)cc4)CC3)nnc12`?
RXFP1 agonist: inconclusive; PTHR1 agonist: -1%; RXFP1 antagonist: 3

What do the screens show for `Cc1ccc(NC(=O)c2nc(S(=O)(=O)Cc3ccccc3)ncc2Cl)cc1`?
RXFP1 agonist: 1%; gsp antag: -12%; gsp agonist: 0%[15.4 µM]; PTHR1 agonist: -24%; RXFP1 antagonist: -85*

What do the screens show for `COc1ccc2[nH]c3c(N4CC(C)OC(C)C4)ncnc3c2c1` (centres undefined)?
RXFP1 agonist: 12%; gsp antag: 4%; gsp agonist: 22%; PTHR1 agonist: -3%; RXFP1 antagonist: -4

What do the screens show for `Cc1ccc(N2C(=O)/C(=C/c3cccnc3)SC2=S)cc1`?
RXFP1 agonist: -2%; gsp antag: 3%; gsp agonist: 4%[15.4 µM]; PTHR1 agonist: inactive; RXFP1 antagonist: -8

What do the screens show for `COc1ccccc1N1CCN(Cc2cc(Br)c(O)c3ncccc23)CC1`?
RXFP1 agonist: -2%; gsp antag: 0%; gsp agonist: 27%; PTHR1 agonist: 3%; RXFP1 antagonist: -92*

Results for CCOC(=O)c1c(NC(=O)c2ccc(S(=O)(=O)N3CCC(C)CC3)cc2)sc2c1CCN(C)C2 ?
RXFP1 agonist: -36%; PTHR1 agonist: -18%; RXFP1 antagonist: -63*

What do the screens show for `CC(=O)c1ccc(N2CCN(C(=O)CCCc3nc4ccccc4s3)CC2)cc1`?
RXFP1 agonist: -2%; gsp antag: 32µM*; gsp agonist: -5%; PTHR1 agonist: -92%; RXFP1 antagonist: 1

Results for COc1ccc(C2=NS(=O)(=O)N(C)C(C(=O)Nc3ccc(C(C)=O)cc3)=C2)cc1OC ?
RXFP1 agonist: 4%; gsp antag: 32µM*; gsp agonist: 35%; PTHR1 agonist: -35%; RXFP1 antagonist: -22

Results for O=C1NC(c2ccccc2)(c2ccccc2)C(=O)N1COP(=O)(O)O ?
RXFP1 antagonist: -9

What do the screens show for `O=C(CN1CCN(C(c2ccccc2)c2ccccc2)CC1)NCc1ccccc1`?
RXFP1 agonist: -2%; gsp antag: -6%; gsp agonist: inconclusive; PTHR1 agonist: inactive; RXFP1 antagonist: -74*

Results for CN(C)c1ccc(N/C=C/C(=O)C(C)(C)C)cc1 ?
RXFP1 agonist: -10%; gsp antag: 35µM*; gsp agonist: -3%; PTHR1 agonist: -59%[57.5 µM]; RXFP1 antagonist: inconclusive

How did O=c1c2ccccc2cnn1Cc1n[nH]c(=S)n1-c1cc(Cl)cc(Cl)c1 do in these assays?
RXFP1 agonist: 16%; gsp antag: 1%; gsp agonist: inconclusive; PTHR1 agonist: -6%; RXFP1 antagonist: inconclusive

Results for CCOc1ccc(CCNC(=O)CSc2n[nH]c(-c3ccccc3)n2)cc1OCC ?
RXFP1 agonist: 4%; PTHR1 agonist: -7%; RXFP1 antagonist: -8

What do the screens show for `CCc1ccc(Cc2cnc(NC(=O)C3=NCCN3)s2)cc1`?
RXFP1 agonist: -3%; gsp antag: -5%; gsp agonist: 9%[15.4 µM]; PTHR1 agonist: -7%; RXFP1 antagonist: -116*

How did O=C(COC(=O)c1ccc(Br)o1)Nc1ccc2c(c1)OCCO2 do in these assays?
gsp antag: -14%; gsp agonist: 3%; PTHR1 agonist: inactive; RXFP1 antagonist: -3

What do the screens show for `O=C(CN1C(=O)S/C(=C\c2cc(Cl)c(O)c(Cl)c2)C1=O)Nc1ccccc1`?
RXFP1 agonist: 0%; gsp antag: 40µM*; gsp agonist: -32%; PTHR1 agonist: -26%; RXFP1 antagonist: -27

How did Nc1c(C(=O)NCC2CCCO2)sc2nc3c(c(-c4ccco4)c12)CC/C3=C\c1ccco1 (centres undefined) do in these assays?
RXFP1 agonist: 1%; gsp antag: -8%; gsp agonist: 7%; PTHR1 agonist: -16%; RXFP1 antagonist: -102*

What do the screens show for `COc1ccc(-n2nc(C(=O)NCC(=O)NCCCN3CCOCC3)c3ccccc3c2=O)cc1`?
RXFP1 agonist: 16µM*; gsp antag: 15%; gsp agonist: inconclusive; PTHR1 agonist: inactive; RXFP1 antagonist: 32

What do the screens show for `Cc1ccc(C(C(=O)NCC2CCCO2)N(C(=O)c2snc(C(N)=O)c2N)c2ccc(F)cc2)o1` (centres undefined)?
RXFP1 agonist: 0%; gsp antag: -15%; gsp agonist: -2%; PTHR1 agonist: -5%; RXFP1 antagonist: inconclusive

Results for Oc1ccc(CNc2ccc(C(F)(F)F)cc2Cl)c2cccnc12 ?
RXFP1 agonist: 1%

Results for Cc1cc(C)c(Cn2c(=O)n(CCCCCC(=O)NCc3ccc4c(c3)OCO4)c(=O)c3sccc32)c(C)c1 ?
RXFP1 agonist: inconclusive; PTHR1 agonist: inactive; RXFP1 antagonist: -3

Results for O=C(c1cc2cc3ccc(Cl)cc3nc2o1)N1CCN(c2cccc(Cl)c2)CC1 ?
RXFP1 agonist: -2%; PTHR1 agonist: -2%
